Data taken from PubChem BioAssay (EPA / NIEHS).
The source made the active and inactive calls. Rule for the calls: active = hit-call score of the fitted dose curve at least 0.9, where 1 is the maximum; inactive = score below 0.9.

Legend:
[1] = APR_HepG2_NuclearSize_72hr: Apredica 72-hour HepG2 Assay for Nuclear Size (AID 2282925); settings: high-content imaging, actives raise or lower the signal
Outline: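 Compounds (0.39–200 uM, final DMSO 0.5%) were applied to HepG2 for 72 hr. Cells were then formaldehyde-fixed, permeabilized and labelled with Hoechst 33342. Nuclear diameter was quantified from six images per well.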

[2] = ATG_CRE_CIS: Attagene CIS-FACTORIAL HepG2 Assay for human cAMP Responsive Element (CRE) binding protein 3 (AID 2282926); settings: HepG2 CRE cis-reporter, Attagene multiplexed mRNA; actives raise or lower the signal
Outline: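 Cells carrying cis-regulated reporter constructs respond through their own endogenous factors. After 24 h treatment, RNA is reverse-transcribed, amplified, labelled and sized by capillary electrophoresis; up- and down-regulation are both scored against vehicle.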

[3] = target: CCAAT/enhancer-binding protein beta (Homo sapiens) (UniProt P17676); assay: ATG_C_EBP_CIS: Attagene CIS-FACTORIAL HepG2 Assay for human CCAAT/Enhancer Binding Protein (C/EBP) beta (AID 2282927); settings: HepG2 Attagene cis-factorial transcription factor reporter; actives raise or lower the signal
Sequence of CCAAT/enhancer-binding protein beta (Homo sapiens) (P17676 whole entry, looked up): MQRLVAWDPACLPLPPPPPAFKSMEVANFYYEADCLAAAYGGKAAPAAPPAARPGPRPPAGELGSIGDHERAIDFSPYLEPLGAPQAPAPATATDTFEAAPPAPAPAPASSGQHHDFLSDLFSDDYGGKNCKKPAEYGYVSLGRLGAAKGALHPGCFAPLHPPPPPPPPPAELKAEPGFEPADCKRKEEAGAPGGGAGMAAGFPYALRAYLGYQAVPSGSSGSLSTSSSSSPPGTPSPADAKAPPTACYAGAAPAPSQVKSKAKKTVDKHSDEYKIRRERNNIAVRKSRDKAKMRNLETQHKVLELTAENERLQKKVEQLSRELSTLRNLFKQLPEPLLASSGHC
Outline: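 RT-PCR/capillary electrophoresis fluorescence of reporter mRNA, 24 h post-dose, in HepG2 cells carrying transfected cis-promoter reporter units. Bidirectional curve fitting against DMSO baseline captures gain or loss of signal.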

[4] = ATG_CMV_CIS: Attagene CIS-FACTORIAL HepG2 Assay for human CMV (Internal Marker) (AID 2282928); settings: HepG2 CMV promoter reporter, transcription factor profiling; actives raise or lower the signal;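 note: endpoint acts as a background internal control marker rather than a target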
Outline: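 Reporter transcripts from transfected HepG2 cells are isolated after 24 h of chemical dosing, reverse-transcribed and amplified. Fragments labeled with 6-FAM are cut with HpaI and quantified by capillary electrophoresis; DMSO defines baseline.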

[5] = ATG_DR4_LXR_CIS: Attagene CIS-FACTORIAL HepG2 Assay for human Liver X Receptor (LXR), DR4 submotif (AID 2282929); settings: HepG2 Attagene DR4 cis-reporter, mRNA transcription; actives raise or lower the signal
Outline: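 After transient transfection with multiplexed cis-promoter reporter units, HepG2 cells received test chemicals for 24 h. Reporter mRNA induction, detected by fluorescence after RT-PCR and capillary electrophoresis, was scored relative to DMSO.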

[6] = target: Aryl hydrocarbon receptor (Homo sapiens) (UniProt P35869); assay: ATG_Ahr_CIS: Attagene CIS-FACTORIAL HepG2 Assay for human Aryl Hydrocarbon Receptor (Ahr) (AID 2282930); settings: HepG2 AhR cis-factorial reporter transcription; actives raise or lower the signal
Sequence of Aryl hydrocarbon receptor (Homo sapiens) (P35869 whole entry, looked up): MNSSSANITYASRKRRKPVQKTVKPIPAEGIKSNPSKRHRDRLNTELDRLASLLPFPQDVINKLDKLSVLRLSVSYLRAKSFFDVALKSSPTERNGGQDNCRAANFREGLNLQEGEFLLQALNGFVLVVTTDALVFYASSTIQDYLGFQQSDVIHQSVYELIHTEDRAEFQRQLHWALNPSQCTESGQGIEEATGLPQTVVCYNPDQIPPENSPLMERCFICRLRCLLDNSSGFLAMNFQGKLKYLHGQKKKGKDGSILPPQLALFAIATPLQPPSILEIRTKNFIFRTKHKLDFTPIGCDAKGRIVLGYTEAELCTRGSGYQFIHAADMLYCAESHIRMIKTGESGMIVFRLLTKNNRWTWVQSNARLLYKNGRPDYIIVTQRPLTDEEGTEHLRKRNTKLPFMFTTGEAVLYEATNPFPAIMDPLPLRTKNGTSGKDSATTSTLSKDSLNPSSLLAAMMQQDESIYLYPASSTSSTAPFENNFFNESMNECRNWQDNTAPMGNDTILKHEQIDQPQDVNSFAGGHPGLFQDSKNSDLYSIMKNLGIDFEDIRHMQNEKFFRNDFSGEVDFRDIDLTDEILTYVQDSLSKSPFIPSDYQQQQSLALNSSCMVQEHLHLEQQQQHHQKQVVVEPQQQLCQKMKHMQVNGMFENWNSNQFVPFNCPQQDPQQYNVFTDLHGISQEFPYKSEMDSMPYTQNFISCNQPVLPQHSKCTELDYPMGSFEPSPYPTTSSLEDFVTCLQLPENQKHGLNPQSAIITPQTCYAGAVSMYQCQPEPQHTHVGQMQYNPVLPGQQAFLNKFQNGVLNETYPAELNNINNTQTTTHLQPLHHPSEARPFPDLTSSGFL
Outline: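 HepG2 cells transiently transfected with cis-element-driven multiplexed reporter transcription units; endogenous transcription factor activity measured as reporter mRNA 24 h after dosing. RT-PCR, 6-FAM labelling, HpaI digestion, capillary electrophoresis; bidirectional fitting versus DMSO baseline.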

[7] = ATG_AP_1_CIS: Attagene CIS-FACTORIAL HepG2 Assay for human Activator Protein 1 (AP-1) (AID 2282931); settings: HepG2 Attagene cis-factorial AP-1 reporter mRNA; actives raise or lower the signal
Outline: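 After 24 h incubation with test chemical, RNA from transfected HepG2 cells was reverse-transcribed, amplified, fluorescently labelled and digested before capillary electrophoresis. Reporters were driven by cis-regulatory promoters; activity fitted bidirectionally versus DMSO.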

[8] = ATG_AP_2_CIS: Attagene CIS-FACTORIAL HepG2 Assay for human Activator Protein 2 (AP-2) (AID 2282932); settings: HepG2 AP-2 cis-reporter, Attagene transcription factor profiling; actives raise or lower the signal
Outline: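 Assay in transfected HepG2 with promoter-regulated reporters, 24 h incubation after dosing. Signal is reporter mRNA fluorescence (RT-PCR, capillary electrophoresis), analysed for both increases and decreases relative to DMSO controls.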

[9] = ATG_BRE_CIS: Attagene CIS-FACTORIAL HepG2 Assay for human Bone Morphogenetic Protein (BMP) Response Element (BRE) (AID 2282933); settings: HepG2 BMP response element reporter, Attagene transcription factor profiling; actives raise or lower the signal
Outline: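 Endogenous transcription factor activity at a BMP response element was monitored in transfected HepG2 cells 24 h after dosing. Fluorescent RT-PCR products were resolved by capillary electrophoresis, and activity was fitted in both directions versus DMSO.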

[10] = target: Transcription factor E2F1 (Homo sapiens) (UniProt Q01094); assay: ATG_E2F_CIS: Attagene CIS-FACTORIAL HepG2 Assay for human E2F Transcription Factor 1 (AID 2282935); settings: HepG2 Attagene cis-reporter, E2F reporter RNA transcripts; actives raise or lower the signal
Sequence of Transcription factor E2F1 (Homo sapiens) (Q01094 whole entry, looked up): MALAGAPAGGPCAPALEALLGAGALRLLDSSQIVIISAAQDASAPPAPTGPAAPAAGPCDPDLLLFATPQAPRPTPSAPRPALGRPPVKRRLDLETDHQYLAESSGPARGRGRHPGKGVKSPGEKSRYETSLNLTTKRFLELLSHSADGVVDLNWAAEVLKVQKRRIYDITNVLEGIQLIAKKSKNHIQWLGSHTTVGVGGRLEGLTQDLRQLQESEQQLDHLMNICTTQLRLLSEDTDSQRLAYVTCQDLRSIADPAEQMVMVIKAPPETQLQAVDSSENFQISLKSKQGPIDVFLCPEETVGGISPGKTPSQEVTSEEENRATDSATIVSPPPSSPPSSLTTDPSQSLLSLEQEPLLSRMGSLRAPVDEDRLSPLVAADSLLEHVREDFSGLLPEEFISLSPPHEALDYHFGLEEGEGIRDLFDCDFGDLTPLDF
Outline: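 In this cis-factorial format, endogenous factor activity drives transfected reporters in HepG2; transcripts collected at 24 h are quantified by fluorescence after RT-PCR and capillary separation.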

[11] = ATG_E_Box_CIS: Attagene CIS-FACTORIAL HepG2 Assay for human Enhancer Box (E-box) (AID 2282936); settings: HepG2 E-box cis-reporter transcription, actives raise or lower the signal
Outline: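 Measured 24 h post-dosing in HepG2 cells transfected with multiple cis-regulated reporter units, signal being reporter mRNA induction detected by fluorescent RT-PCR with capillary electrophoresis; gain or loss fitted against DMSO.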

[12] = ATG_M_61_CIS: Attagene CIS-FACTORIAL HepG2 Assay for M61 Transcription Factor (Internal Marker) (AID 2282937); settings: HepG2 Attagene CIS-FACTORIAL M61 internal marker reporter; actives raise or lower the signal
Outline: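 Using transiently transfected HepG2 liver cells, reporter transcript levels were assessed 24 h post-dosing by RT-PCR and capillary electrophoresis. Changes in either direction were fitted relative to DMSO controls.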

[13] = ATG_EGR_CIS: Attagene CIS-FACTORIAL HepG2 Assay for human Early Growth Response 1 (EGR1) (AID 2282938); settings: HepG2 Attagene CIS-FACTORIAL EGR reporter mRNA; actives raise or lower the signal
Outline: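 Fluorescent capillary-electrophoresis signal of reporter cDNA fragments serves as read-out. HepG2 cells bear transiently transfected cis-promoter reporter units and are exposed 24 h; gain- or loss-of-signal is fitted against DMSO.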

[14] = ATG_M_19_CIS: Attagene CIS-FACTORIAL HepG2 Assay for M19 Transcription Factor (Internal Marker) (AID 2282939); settings: HepG2 Attagene CIS-FACTORIAL M19 internal marker reporter; actives raise or lower the signal
Outline: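 Background-control endpoint from a multiplexed HepG2 reporter panel. Cells carrying cis-regulated reporter constructs are treated 24 h, then reporter transcripts are amplified, fluorescently labelled and sized by capillary electrophoresis. DMSO defines baseline.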

[15] = ATG_ERE_CIS: Attagene CIS-FACTORIAL HepG2 Assay for Estrogen Response Element (ERE) (AID 2282940); settings: HepG2 ERE cis-reporter, Attagene RNA transcript; actives raise or lower the signal
Outline: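 Cells used were human hepatoma HepG2, transfected with multiple reporter transcription units under cis-regulatory promoters. Reporter mRNA, read 24 h post-dosing via fluorescent RT-PCR products on capillary electrophoresis, was fitted bidirectionally relative to DMSO.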

[16] = ATG_Ets_CIS: Attagene CIS-FACTORIAL HepG2 Assay for human Erythroblast Transformation Specific (ETS) (AID 2282941); settings: HepG2 ETS cis-reporter transcription, actives raise or lower the signal
Outline: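 Bidirectional fit versus DMSO of reporter mRNA signal, detected by RT-PCR and capillary electrophoresis in HepG2 cells transiently transfected with cis-element reporters and dosed 24 h.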

[17] = target: Hepatocyte nuclear factor 3-beta (Homo sapiens) (UniProt Q9Y261); assay: ATG_FoxA2_CIS: Attagene CIS-FACTORIAL HepG2 Assay for human Forkhead box A2 (FOXA2) (AID 2282942); settings: HepG2 cis-reporter transcription factor activity, 24 h; actives raise or lower the signal
Sequence of Hepatocyte nuclear factor 3-beta (Homo sapiens) (Q9Y261 whole entry, looked up, the tested form may be a part): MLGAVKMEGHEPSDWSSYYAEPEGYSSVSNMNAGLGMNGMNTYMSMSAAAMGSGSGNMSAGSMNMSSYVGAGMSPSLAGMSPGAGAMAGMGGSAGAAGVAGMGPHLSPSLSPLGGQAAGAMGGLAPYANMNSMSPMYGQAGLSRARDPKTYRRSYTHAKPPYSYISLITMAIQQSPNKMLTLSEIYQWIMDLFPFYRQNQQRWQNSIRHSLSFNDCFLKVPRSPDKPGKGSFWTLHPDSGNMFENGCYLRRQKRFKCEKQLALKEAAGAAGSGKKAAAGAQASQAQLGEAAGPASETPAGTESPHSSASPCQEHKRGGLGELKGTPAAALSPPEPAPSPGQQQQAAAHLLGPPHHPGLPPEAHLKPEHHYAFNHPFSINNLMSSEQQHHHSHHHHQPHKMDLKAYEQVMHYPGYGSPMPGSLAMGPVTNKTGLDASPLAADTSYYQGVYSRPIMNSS
Outline: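 Fluorescence signal of reporter cDNA fragments, separated by capillary electrophoresis, reflects endogenous transcription factor activity in transfected HepG2 after 24 h. Both increases and decreases fitted against DMSO.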

[18] = ATG_FoxO_CIS: Attagene CIS-FACTORIAL HepG2 Assay for human Forkhead box O (FoxO) (AID 2282943); settings: HepG2 Attagene cis-reporter, FoxO element, mRNA; actives raise or lower the signal
Outline: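 HepG2 cells transiently transfected with cis-promoter-driven multiple reporter transcription units; 24 h after chemical dosing, reporter mRNA quantified by RT-PCR, fluorescent primer extension, HpaI digestion and capillary electrophoresis. Bidirectional fitting versus DMSO baseline.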

[19] = ATG_GATA_CIS: Attagene CIS-FACTORIAL HepG2 Assay for human GATA Binding Protein (AID 2282944); settings: HepG2 GATA cis-element reporter, Attagene multiplex mRNA; actives raise or lower the signal
Outline: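 Endogenous transcription factor activity was captured through cis-promoter-driven reporters in transfected HepG2 cells. After 24 h exposure, reporter transcripts were quantified by RT-PCR with fluorescent capillary electrophoresis, and responses fitted both directions against DMSO.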

Measured: AC50

O=P(O)(O)CCCl
inactive: all assays above

CC(C)Nc1nc(Cl)nc(NC(C)C)n1
inactive: all assays above

CCOc1cc(C(C)(C)C)ccc1C1COC(c2c(F)cccc2F)=N1 (centres undefined)
active: [2] 4.09 µM | [5] 13.2 µM
inactive: all other assays above

CC(C)C1(C)N=C(c2ncccc2C(=O)O)NC1=O (centres undefined)
inactive: all assays above

CC(C)(C)C(=O)C(Oc1ccc(Cl)cc1)n1cncn1 (centres undefined)
active: [2] 41.9 µM | [3] 50 µM | [6] 34.7 µM | [7] 74.2 µM | [9] 50 µM | [15] 20 µM
inactive: all other assays above

CCCN(CC)CC1COC2(CCC(C(C)(C)C)CC2)O1 (centres undefined)
active: [2] 13.6 µM | [4] 17.8 µM | [6] 26.1 µM | [7] 19.7 µM | [9] 22.2 µM | [13] 15 µM | [17] 16.9 µM
inactive: all other assays above
